Results from ChEMBL document CHEMBL4513216, “Probing the Open Global Health Chemical Diversity Library for Multistage-Active Starting Points for Next-Generation Antimalarials” (ACS Infect Dis, 2020).
In all, about 69,000 compounds went through this assay and about 8,600 (12%) showed an effect of 50% or more. The list comes from a sample in which strong results are over-represented; it also holds similar structures and randomly drawn compounds.

Each molecule was assayed on Plasmodium berghei (assay: Screen against P. berghei liver stage (PbLuc), transformed with Luciferase, at 10uM). Conditions: tested at 10 uM.
Type: functional, HepG2

SMILES	INHIBITION
CCS(=O)(=O)NCC(=O)N(C1CC1)C1Cc2ccccc2C1	7.39%
COCCN1CCCC2(CCN(c3nc(C)nc4ccsc34)C2)C1=O (stereo not drawn)	41.8%
COc1ccc2c(c1)C(C(=O)N(C)CCn1ccnc1C)CC(=O)N2 (stereo not drawn)	13.7%
CC(C)CC(=O)NS(=O)(=O)c1ccc2c(c1)OCCCO2	-7.81%
CC(C)c1cc(C(=O)N2CCN(Cc3ccsc3)CC2)n[nH]1	36.3%
Cc1cc(CN2CCC(CNS(=O)(=O)c3ccc(Br)s3)CC2)c(C)o1	79%
CCc1nccn1C1CCCN(C(=O)c2cnn(C)c2C2CC2)C1 (stereo not drawn)	44.8%
CC(CNC(=O)c1cccc(-n2cccn2)c1)Cn1ccnc1 (stereo not drawn)	-13.6%
CC(C)CCN(CCC(C)C)Cc1nc2c(cnn2C)c(=O)[nH]1	-11.58%
COCCOCCSc1nnc(Cc2ccccc2F)o1	6.88%
COc1ccc(OC)c(C2CCN(C3CCN(C(C)=O)CC3)C2)c1 (stereo not drawn)	27.7%
CNC(=O)C1(C)CCCN(c2cnccn2)C1 (stereo not drawn)	-26.2%
COc1cc(OCC(=O)NCCc2ccccc2)cc(OC)c1OC	-13.2%
O=C(C[C@@H]1COC[C@H]2CN(Cc3ccccc3)C[C@@H]12)N1CCCC1	41.2%
Cc1[nH]ncc1CCCNC(=O)Nc1ccc(C#N)cc1	-70.3%
Cc1cncc(Oc2ccc(CN)cc2)n1	60.5%
O=c1cc(N2CCOCC2)cnn1CCc1ccc(F)cc1	-0.529%
O=C(C1CN(c2ncc(F)cn2)CC12CCOCC2)N1CC=CC1 (stereo not drawn)	37.8%
O=C(NCCNc1cc(N2CCCC2)cnn1)Nc1ccccc1F	53.8%
Cc1cccc(C(CNC(=O)NCc2cc[nH]n2)N2CCOCC2)c1 (stereo not drawn)	35.95%
Cc1cccc(-n2c(C)cc(C(=O)NS(C)(=O)=O)c2C)c1	9.14%
Cc1occc1C(=O)N1CCC2(CCCN(Cc3nccs3)C2)C1 (stereo not drawn)	-58.3%

SMILES	INHIBITION
CSc1nccn1-c1ccc(C(=O)NCC2CC2)cc1	36.1%
Cc1cc(C(=O)N2CCCC(n3ccnc3)C2)c(C)n1C1CC1 (stereo not drawn)	27.4%
CS(=O)(=O)NCc1nnc2n1CCN(Cc1ccccn1)C2	36.9%
N[C@@H]1c2ccccc2C2(CCN(C(=O)c3ccc(=O)[nH]c3)CC2)[C@H]1O	4.795%
CC(C)S(=O)(=O)N1CCC(c2cc3n(n2)[C@@H](C(F)(F)F)C[C@@H](C)N3)CC1	48.4%
Cc1occc1C(=O)N1Cc2nccn2CC(CN2CCOCC2)C1 (stereo not drawn)	5.89%
COc1ccc(C2=CCN(C(=O)CN(C)Cc3ccoc3)CC2)cc1	53.5%
COCC(=O)N1CCC(=O)N(C2CCCC2)Cc2ccccc21	-20.1%
COCCN(C)C1COC2(CCN(Cc3cccc(F)c3)CC2)C1 (stereo not drawn)	26.4%
COc1ccc2c(c1)CC(C1CCOCC1)N(C(=O)c1ccn(C)n1)C2 (stereo not drawn)	2.45%
O=C(O)c1ccc(N2CCC(Oc3cccc(F)c3)CC2)nc1	32.2%
Cc1ccc(Cn2cc(C)c(N)n2)cc1	8.53%
O=C(CC1CC1)N1Cc2nccn2CC(Cn2ncccc2=O)C1 (stereo not drawn)	-13.2%
Cc1cccc(CN2CC3(CCN(C4CCOC4)CC3)OCC2=O)n1 (stereo not drawn)	5.56%
CN(C)c1cccc(C(=O)Nc2cn(C)c(=O)n(C)c2=O)c1	31.2%
CCCSCC(=O)N1C[C@@H]2CC[C@H]1CN(c1ncccn1)C2	-4.37%
COc1cc(C2c3c(n[nH]c3C)N=C3COC(=O)C32)cc(Br)c1O (stereo not drawn)	62.3%
CSc1ccccc1-n1ccnc1-c1cn(C2CCNCC2)nn1	3.96%
COc1cccc(-c2noc(C3CCN(Cc4ccc(C)cc4)C3)n2)c1 (stereo not drawn)	66.4%
NC(=O)c1ccc(NC(=O)Cn2cc(I)cn2)cc1	40%
Cc1csc(N2CCN(C(=O)Cc3cccs3)CC2)n1	28.8%
Cc1csc(C2CCCCN2C(=O)c2cc(C)n(C)n2)n1 (stereo not drawn)	17.5%

SMILES	INHIBITION
Fc1cccc(N2CCCC3(CN(Cc4ccco4)CCO3)C2)c1 (stereo not drawn)	80%
CC1COCCN1C(=O)Nc1cnc2c(cnn2C(C)C)c1 (stereo not drawn)	-27.9%
CCN(Cc1c(F)cccc1Cl)c1cc(C2CCNCC2)nc(C)n1	39.6%
O=C1NC2(CCN(C/C=C/c3ccccc3)CC2)CC1c1ccccc1 (stereo not drawn)	63.8%
CCCN1CCC(N2CCC(Cn3cc(CC(C)O)nn3)CC2)CC1 (stereo not drawn)	25.3%
COCCOCC(=O)NCc1ccc(N(C)C)nc1	26.1%
COc1cccc(-c2n[nH]cc2CNC2CCN(C3CC3)CC2)c1	3.46%
O=C(CSc1ccccn1)NCc1ccc2c(c1)CCC(=O)N2	35%
Cc1nn(C)cc1-c1ccnc(N2CCSCC2)n1	47.2%
CC(C)NC(=O)c1nc(Cn2c(C(F)(F)F)nc3ccccc32)no1	43.9%
COC1COC2(CCN(CC3CCOCC3)CC2)C1 (stereo not drawn)	14%
c1csc(C2(NCc3csc(C4CC4)n3)CCCC2)n1	-9.44%
NC(=O)CN1CCCC(c2nccnc2Oc2cccc(F)c2)C1 (stereo not drawn)	-39.4%
c1cnn(Cc2cn3c(n2)CN(Cc2nccs2)CC3)c1	16.6%
CCc1nc(CNCCn2cc(C)cn2)no1	0.914%
O=C([C@H]1CCCN1)N1CC2(CCNCC2)c2cc(Cl)ccc21	58.3%
CCOC(=O)[C@@H]1[C@@H](c2ccccc2)CN2CCN(C(=O)C3CC3)C[C@H]12	12.4%
CN(Cc1ccccc1)C(=O)Cn1nc(N2CCOCC2)ccc1=O	-28.7%
CC(=O)NCc1ccc(-c2ccccc2C(=O)O)cn1	-24.5%
Cc1cc(C(=O)NC(C)c2nnn[nH]2)c2cccc(C)c2n1 (stereo not drawn)	60%
CS(=O)(=O)NC1CCCN(C(=O)NCc2ccccc2Cl)C1 (stereo not drawn)	25.4%
C/C=C(\C)CN1C[C@H](c2cccc(OC)c2)[C@@H](N)C1	-0.273%

SMILES	INHIBITION
CCC[C@H]1CN(S(C)(=O)=O)C[C@@H]1NC(=O)Cc1ccc(OC)cc1	-26.9%
Cc1nc(C)c(C(=O)N2CCCC(c3cnccn3)C2)s1 (stereo not drawn)	11.1%
Cc1nc(CNC(=O)N2CCN(c3ccc(Cl)cn3)CC2)sc1C	54.3%
CCC(CO)NCc1ccc(-c2ccc(F)c(Cl)c2)o1 (stereo not drawn)	18.8%
O=C(c1ccccn1)N1CCN(c2ccc(-c3cccnc3)nn2)CC1	21.6%
CN(C)C(=O)CN1C[C@H]2CCN(C(=O)c3ccccc3)CC[C@H]2S1(=O)=O	44.2%
Cc1ccc(CN2CCc3onc(C(=O)N4CCCC4)c3C2)o1	23.6%
CCc1nc2ccccc2c(=O)n1CC1(O)CCN(C(=O)C(C)C)CC1	35.2%
CCc1nnc(CN2CCC(C3CCCCCN3C(=O)C3CC3)CC2)o1 (stereo not drawn)	62.8%
CC[C@@H]1N(Cc2ccc(F)cc2)CCC[C@]12CCC(=O)N2C	21.1%
CC1CCN(C(=O)C2CCN(c3ccc(Cl)cc3C#N)CC2)CC1	41%
O=C(NCc1ccccc1)N1Cc2nc(COCC3CC3)oc2C1	44.2%
COc1ccc(-c2nc3c([nH]2)CCNC3)c(OC)c1OC	28.7%
c1csc(N2CCCN(c3ncnc4sccc34)CC2)n1	66.8%
O=C1[C@@H]2CCN(Cc3ccoc3)C[C@@H]2OCCN1c1ccccc1	21.6%
CC(C)(C)NC(=O)Cn1nc(C2CC2)cc(C(F)(F)F)c1=O	28.7%
CCc1ccsc1C(=O)N1CCN(CC(C)(C)O)CC1	-13.5%
CCCNC(=O)c1ccc2c(c1)C(=O)N(CC(C)C)C2=O	31.8%
Cc1nn(C)c2nc(N3CCCC3c3nccs3)sc12 (stereo not drawn)	49.9%
Cc1ccc(CN2CCc3onc(C(=O)NC(C)C)c3C2)o1	45.4%
Cc1cnc(C)c(N2CCCC(CC3CC3)(C(=O)O)C2)n1 (stereo not drawn)	57.5%
CCc1nccn1C1CCCN(C(=O)c2ccnc(N(C)C)c2)C1 (stereo not drawn)	65.85%

SMILES	INHIBITION
CCN1CC2(CC1=O)CN(Cc1cnn(C)c1)CCN(C(=O)N(C)C)C2 (stereo not drawn)	20.9%
CC(C)(C)OC(=O)NCCc1csc(N2CCCC2)n1	65.4%
Cc1noc(C(C)N2CCN(CCOCC(F)(F)F)CC2)n1 (stereo not drawn)	12.85%
CCN(Cc1ccc(N(C)C)cc1)S(=O)(=O)c1cc(Br)ccc1OC	7.65%
CCN(C)S(=O)(=O)N1CCC(C(O)c2ccc(F)cc2)CC1 (stereo not drawn)	51.1%
Cc1nc(C2CCCN2C(=O)Cc2ccc3c(c2)OCO3)nc(O)c1C (stereo not drawn)	22%
CN(C)CCN1C(=O)CCC12CCCN(C(=O)CC1CC1)CC2 (stereo not drawn)	51.9%
CC(C)c1ncc2c(n1)CN(CC(=O)Nc1ccc(Cl)cn1)CC2	0.914%
CS(=O)(=O)N1C[C@H]2CCCN(Cc3ccsc3)[C@H]2C1	21.6%
CCc1nc(C2CCCN2Cc2cc(C)nc3ccccc23)no1 (stereo not drawn)	60.75%
COc1cc(CCC(=O)NC(C)(C)C)ccc1OCC(F)(F)F	-17.4%
Cc1cc(C(F)(F)F)n2nc(C3CCCN3C3CCSCC3)cc2n1 (stereo not drawn)	5.535%
O=C(c1cncc(Br)c1)N1CCCc2c(F)cc(F)cc21	0.705%
Fc1ccc(CN2CCCN(Cc3cscn3)CC2)cc1	-12.5%
CC(C)CN(Cc1ccsc1)C(=O)CCCn1cncn1	62.8%
Cc1cccc(-c2nnn3c2COC(CNS(=O)(=O)C2CC2)C3)c1 (stereo not drawn)	44.8%
Cc1cccc(C(=O)Nc2ccc(OC3CCN(C)CC3)cc2)c1	63.5%
Cc1[nH]ncc1CCCNC(=O)Nc1ccc(S(C)(=O)=O)nc1	22.6%
CS(=O)(=O)N1CCCCC12CCN(c1nncs1)CC2	55.5%
COCCn1ccc2cc(NC(C)=O)ccc21	18.2%
